86 sequences from the supplement of paper PMC3334620 can be followed below.

Whole data set: some 33,000 sequences, median “E-score (-0.5 to 0.5)” near -0.036, cut for the highest 2% near 0.37. Only a selection was taken, and the highest values are over-represented in it overall.

This assay has as its target T1, Yer064c (UniProt P40041).
T1 sequence: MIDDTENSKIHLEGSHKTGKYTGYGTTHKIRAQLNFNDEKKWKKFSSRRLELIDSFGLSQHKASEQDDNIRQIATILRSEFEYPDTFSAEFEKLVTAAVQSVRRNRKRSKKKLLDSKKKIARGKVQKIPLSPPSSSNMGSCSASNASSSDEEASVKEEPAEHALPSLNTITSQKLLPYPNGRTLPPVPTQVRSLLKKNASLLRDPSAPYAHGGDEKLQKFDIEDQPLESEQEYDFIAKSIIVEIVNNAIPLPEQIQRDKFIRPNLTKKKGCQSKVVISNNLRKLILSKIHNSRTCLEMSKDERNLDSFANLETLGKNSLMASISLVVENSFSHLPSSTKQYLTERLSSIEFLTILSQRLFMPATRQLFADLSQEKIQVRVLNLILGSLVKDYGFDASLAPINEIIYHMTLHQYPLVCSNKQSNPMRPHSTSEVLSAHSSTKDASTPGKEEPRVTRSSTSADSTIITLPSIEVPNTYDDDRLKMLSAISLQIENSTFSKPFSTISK
As to the kind of experiment: PBM E-score (8-mer binding enrichment) (E-score (-0.5 to 0.5)); higher = stronger / more preferred TF binding. The settings on record: protein concentration: 200 nM; construct: GST-full length. Here is the method: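 Universal 'all 10-mer' protein binding microarrays (Agilent AMADID 015681) probed with GST-tagged S. cerevisiae TFs (full-length or DBD) made by in vitro transcription/translation (PURExpress), about 100-200 nM. Bound TF was detected with fluorescent anti-GST. Each ungapped 8-mer (which stands for itself and its reverse complement) is scored by the PBM enrichment score (E-score), a modified Wilcoxon-Mann-Whitney statistic from -0.5 to +0.5, computed with the Universal PBM Analysis Suite. Scale: above 0.35 generally sequence-specific binding.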
Take TCAATCAA: the “PBM E-score” value worked out at 0.281.

For CCAGTCAC, the “PBM E-score” value is 0.313.

Consider CCTTCCCA, for which the “PBM E-score” value was -0.0175.

As to AGACTCAG, the “PBM E-score” value is 0.434.

On to GAGTCGGC, for which the “PBM E-score” value was determined as 0.412.

Consider CGCACAAG, for which the “PBM E-score” value came to 0.0388.

Take AACTGTTA: the “PBM E-score” value is 0.0274.

As to GGACTAAA, the “PBM E-score” value turned out to be 0.331.

Take GGCATACA: the “PBM E-score” value worked out at -0.226.

On to TATACTCA, for which the “PBM E-score” value worked out at 0.317.

As to AGGCGACT, the “PBM E-score” value was 0.387.

Turning to CCATATGA, the “PBM E-score” value was 0.0961.

For CGCTACGC, the “PBM E-score” value is -0.323.

Take TCGAGTCA: the “PBM E-score” value came to 0.471.

Take TGAATCAA: the “PBM E-score” value was 0.419.

ATAAGTCA: the “PBM E-score” value is 0.438.

ACGCGACA: the “PBM E-score” value is -0.128.

For ATTAGTTG, the “PBM E-score” value is 0.118.

Consider AATGAATG, for which the “PBM E-score” value came out at -0.0293.

Consider AGGATGTC, for which the “PBM E-score” value is 0.00214.

Consider CCTCAGCA, for which the “PBM E-score” value came out at -0.202.

ATGAGTCC: the “PBM E-score” value worked out at 0.442.

Regarding AATGCTCA, the “PBM E-score” value was 0.0674.

On to ACGAGTTG, for which the “PBM E-score” value is -0.0661.

Regarding CACTCAAC, the “PBM E-score” value came out at 0.0472.

As to CCCCTGAC, the “PBM E-score” value stood at 0.173.

Consider ATCTCTAA, for which the “PBM E-score” value is 0.0574.

Take AGACGAAT: the “PBM E-score” value is 0.00164.

For the sequence GATCATCC, the “PBM E-score” value turned out to be 0.171.

On to AATTGTCA, for which the “PBM E-score” value is 0.0267.

With GGTGACTA, the “PBM E-score” value was found to be 0.486.

For the sequence ACGAGAGC, the “PBM E-score” value is -0.143.

Regarding ACGAGCGA, the “PBM E-score” value is -0.0924.

CCCGGCAA: the “PBM E-score” value is -0.166.

On to CACTCAAA, for which the “PBM E-score” value was 0.107.

Turning to AAATGAGT, the “PBM E-score” value is 0.427.

For CCGGTTAA, the “PBM E-score” value is -0.0828.

With GCTAAAAA, the “PBM E-score” value is 0.0668.

As to CACTCATC, the “PBM E-score” value worked out at 0.258.

As for GCGGAGTA, the “PBM E-score” value was -0.0756.

CCGTCACC: the “PBM E-score” value was -0.189.

On to CCTACGAA, for which the “PBM E-score” value is -0.211.

For GATAATCA, the “PBM E-score” value was 0.384.

Regarding TAGAAAGA, the “PBM E-score” value is 0.113.

For AGAAGACG, the “PBM E-score” value was -0.0622.

Take CCTGATTA: the “PBM E-score” value was 0.344.

Regarding AGACGACC, the “PBM E-score” value worked out at -0.0204.

For GATTCCGA, the “PBM E-score” value was 0.276.

CTGGCCGC: the “PBM E-score” value is -0.163.

As to GTGACTTA, the “PBM E-score” value stood at 0.443.

On to AGAATCCT, for which the “PBM E-score” value is -0.0297.

Take TGAAGTCA: the “PBM E-score” value was found to be 0.445.

Consider ATATACTC, for which the “PBM E-score” value turned out to be 0.103.

Consider GGGATTCA, for which the “PBM E-score” value is 0.147.

For the sequence AATTAGTG, the “PBM E-score” value is 0.0657.

In the case of ATTGGACA, the “PBM E-score” value was determined as -0.0986.

As for TACTCTGA, the “PBM E-score” value was 0.156.

For GTTGACTA, the “PBM E-score” value was 0.457.

Consider ATCGCAGA, for which the “PBM E-score” value is 0.0583.

With ATCATGAA, the “PBM E-score” value is 0.266.

Turning to ACTATGAC, the “PBM E-score” value turned out to be 0.372.

For AAGACACG, the “PBM E-score” value was -0.0488.

As for CACACCCA, the “PBM E-score” value amounted to 0.0764.

Turning to ACCCAGAT, the “PBM E-score” value is -0.0932.

Consider AGTCAGTA, for which the “PBM E-score” value worked out at 0.42.

With CACTAATA, the “PBM E-score” value was 0.134.

Consider ACGAATCC, for which the “PBM E-score” value was determined as 0.171.

Consider CTAGTCGC, for which the “PBM E-score” value is 0.316.

Consider CGACTCAC, for which the “PBM E-score” value was 0.468.

GGTGATGA: the “PBM E-score” value came to 0.191.

With ATAATCTC, the “PBM E-score” value was 0.137.

On to CGTTAGTA, for which the “PBM E-score” value was found to be 0.0645.

With ACCCTGAC, the “PBM E-score” value is 0.158.

For the sequence GTATCATA, the “PBM E-score” value was 0.0771.

For the sequence CATGATAA, the “PBM E-score” value turned out to be 0.12.

CAAAAGCC: the “PBM E-score” value was -0.227.

With CTAGTCCC, the “PBM E-score” value was -0.135.

On to CTTCGCGA, for which the “PBM E-score” value is 0.105.

On to CTTGAGTA, for which the “PBM E-score” value is 0.233.

As to CTGACTAC, the “PBM E-score” value turned out to be 0.469.

On to ACATGAAT, for which the “PBM E-score” value was 0.175.

ATTGAATA: the “PBM E-score” value came out at 0.169.

Consider ATCGCACG, for which the “PBM E-score” value was determined as -0.0772.

TATGAATA: the “PBM E-score” value was 0.0885.

Take GTGACTAA: the “PBM E-score” value is 0.488.

On to CACTCTAC, for which the “PBM E-score” value was 0.0903.
